Results filed as inconclusive are left out. Where a call stands in place of a potency, no number is given. Some structures have more than one record in an assay (separate samples or runs), and their calls can disagree. Active and inactive are the calls of the source. The call rests on the fitted dose curve; in most records, active means well fitted inhibition curve with a large enough effect; inconclusive means small, poorly fitted or top-dose-only effect; inactive means flat fitted curve, though single readings scatter.
How the values were obtained:
Experiment in all cases: qHTS profiling for inhibitors of Plasmodium falciparum proliferation (AID 504749); further: nearly all actives have a fitted effect of over 60% in size
Conditions in all cases: P. falciparum in erythrocytes, SYBR Green DNA, 72 h; series mostly up to 28.7 µM
CP262 = test system: CP262
Summary of the method: (§1)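 Infected RBCs, 0.3% parasitemia/2.5% Hct final; cpd 72 h, 37 C, 5% CO2; lysis buffer with saponin/triton/SYBR Green I, o/n RT dark; FI 485/535; norm. to artemisinin (0.29 uM) and DMSO.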

CP265 = test system: CP265
Summary of the method: as §1

CP266 = test system: CP266
Summary of the method: as §1

CP268 = test system: CP268
Summary of the method: as §1

CP269 = test system: CP269
Summary of the method: as §1

CP286 = test system: CP286
Summary of the method: as §1

CP291 = test system: CP291
Summary of the method: as §1

CP297 = test system: CP297
Summary of the method: as §1

CP305 = test system: CP305
Summary of the method: as §1

CP315 = test system: CP315
Summary of the method: as §1

CP325 = test system: CP325
Summary of the method: as §1

CP329 = test system: CP329
Summary of the method: as §1

CP335 = test system: CP335
Summary of the method: as §1

DFO2036 = test system: DFO2036
Summary of the method: as §1

DIV14 = test system: DIV14
Summary of the method: as §1

DIV17 = test system: DIV17
Summary of the method: as §1

DIV30 = test system: DIV30
Summary of the method: as §1

Dd2 = test system: Dd2
Summary of the method: as §1

ECU = test system: ECU
Summary of the method: as §1

FAB9 = test system: FAB9
Summary of the method: as §1
Potency means the concentration at half of the fitted maximal effect.

Structure (SMILES)	outcome (CP262)	Potency (CP265)	outcome (CP266)	outcome (CP268)	outcome (CP269)	outcome (CP286)	outcome (CP291)	Potency (CP297)	Potency (CP305)	outcome (CP315)	outcome (CP325)	outcome (CP329)	Potency (CP335)	outcome (DFO2036)	Potency (DIV14)	Potency (DIV17)	outcome (DIV30)	Potency (Dd2)	Potency (ECU)	outcome (FAB9)
CC(=O)c1ccc(S(=O)(=O)NC(=O)NC2CCCCC2)cc1	inactive	inactive	inactive	inactive	inactive	inactive	inactive	inactive	inactive	inactive	inactive	inactive	inactive	inactive	inactive	inactive	inactive	inactive	inactive	inactive
O=C(O)c1c(Cl)c(Cl)c(Cl)c(Cl)c1-c1c2cc(I)c(=O)c(I)c-2oc2c(I)c(O)c(I)cc12	inactive	inactive	inactive	inactive	inactive	inactive	inactive		inactive	inactive	inactive	inactive	inactive	inactive	inactive	inactive	inactive	inactive	inactive	inactive
NCCS	inactive	inactive	inactive	inactive	inactive	inactive	inactive	inactive	inactive	inactive	inactive	inactive	inactive	inactive	inactive	inactive	inactive	inactive	inactive	inactive
O=C1NCC2(CCN(CCc3ccccc3)CC2)O1	inactive	inactive	inactive	inactive	inactive	inactive	inactive	inactive	inactive	inactive	inactive	inactive	inactive	inactive	inactive	inactive	inactive	inactive	inactive	inactive
O=C1NC(=O)C(c2ccccc2)(c2ccccc2)N1	inactive	inactive	inactive	inactive	inactive	inactive	inactive	inactive	inactive		inactive	inactive	inactive	inactive	inactive	inactive	inactive	inactive	inactive	inactive
CN(C)CCC(c1ccccc1)c1ccccn1 (stereo not drawn)	inactive	12.6 µM (active)	inactive			inactive				inactive	inactive		7.57 µM (active)	inactive	6.75 µM (active)	9.53 µM (active)		inactive	inactive	inactive
O=c1[nH]cnc2c1ncn2[C@H]1CC[C@@H](CO)O1	inactive		inactive	inactive	inactive	inactive	inactive	inactive	inactive	inactive	inactive	inactive	inactive	inactive	inactive		inactive	inactive	inactive	inactive
O=C(O)Cc1cccc2ccccc12	inactive	inactive	inactive	inactive	inactive	inactive	inactive	inactive	inactive	inactive	inactive	inactive		inactive	inactive	inactive	inactive	inactive	inactive	inactive
CCN(CC)C(=O)c1ccc(O)c(OC)c1	inactive	inactive	inactive	inactive	inactive	inactive	inactive	inactive	inactive	inactive	inactive	inactive	inactive	inactive	inactive	inactive	inactive	inactive	inactive	inactive
C[C@@H](O)[C@H]1C(=O)N2C(C(=O)O)=C(S[C@@H]3CN[C@H](C(=O)N(C)C)C3)[C@H](C)[C@H]12	inactive	inactive	inactive	inactive	inactive	inactive	inactive	inactive	inactive	inactive	inactive	inactive	inactive	inactive	inactive	inactive	inactive	inactive	inactive	inactive
O=C(O)c1cc(-c2ccccc2)nc2ccccc12	inactive	inactive		inactive	inactive	inactive	inactive	inactive	inactive	inactive	inactive	inactive	inactive	inactive	inactive	inactive	inactive	inactive	inactive	inactive
Clc1ccc(Cn2c(CN3CCCC3)nc3ccccc32)cc1	inactive	inactive	inactive	inactive	inactive	inactive	inactive		inactive	inactive	inactive	inactive	inactive	inactive				inactive	inactive	inactive
CCCCC1C(=O)N(c2ccccc2)N(c2ccccc2)C1=O																		inactive	8.91 µM (active) and inactive	inactive
CCOC(=O)O[C@]1(C(=O)OCCl)CC[C@@H]2[C@H]3CCC4=CC(=O)C=C[C@]4(C)[C@@H]3[C@@H](O)C[C@@]21C	inactive	inactive		inactive	inactive	inactive	inactive	16.9 µM (active)		inactive	inactive	inactive	inactive	inactive	inactive	inactive		inactive	inactive	inactive

— PubChem BioAssay (NCATS)
